One assay has as its system AAK1. Set-up: species or system human, MV4-11 + K-562 + COLO205 + SK-N-BE2 + OVCAR-8. To be noted: read-out: apparent Kd, compound concentrations: 100 nM and 1000 nM (sheet 'Samples'), n = 1.
In the next assay the test system is BMP2K. Also on record: species or system human, MV4-11 + K-562 + COLO205 + SK-N-BE2 + OVCAR-8. To be noted: read-out: apparent Kd, compound concentrations: 100 nM and 1000 nM (sheet 'Samples'), n = 1.
In another assay the test system is CLK1. Set-up: species or system human, MV4-11 + K-562 + COLO205 + SK-N-BE2 + OVCAR-8. To be noted: read-out: apparent Kd, compound concentrations: 100 nM and 1000 nM (sheet 'Samples'), n = 1.
Another assay deals with CSNK2A1;CSNK2A3. Set-up: species or system human, MV4-11 + K-562 + COLO205 + SK-N-BE2 + OVCAR-8. As to conditions: read-out: apparent Kd, compound concentrations: 100 nM and 1000 nM (sheet 'Samples'), n = 1.
Another assay deals with CSNK2A2. Also on record: species or system human, MV4-11 + K-562 + COLO205 + SK-N-BE2 + OVCAR-8. To be noted: read-out: apparent Kd, compound concentrations: 100 nM and 1000 nM (sheet 'Samples'), n = 1.
A further assay relates to FLT4. Set-up: species or system human, MV4-11 + K-562 + COLO205 + SK-N-BE2 + OVCAR-8. To be noted: read-out: apparent Kd, compound concentrations: 100 nM and 1000 nM (sheet 'Samples'), n = 1.
The subject of another assay is GAK. Also on record: species or system human, MV4-11 + K-562 + COLO205 + SK-N-BE2 + OVCAR-8. To be noted: read-out: apparent Kd, compound concentrations: 100 nM and 1000 nM (sheet 'Samples'), n = 1.
The test system of the next assay is GSK3A. Also on record: species or system human, MV4-11 + K-562 + COLO205 + SK-N-BE2 + OVCAR-8. To be noted: read-out: apparent Kd, compound concentrations: 100 nM and 1000 nM (sheet 'Samples'), n = 1.
Another assay concerns GSK3B. Also on record: species or system human, MV4-11 + K-562 + COLO205 + SK-N-BE2 + OVCAR-8. To be noted: read-out: apparent Kd, compound concentrations: 100 nM and 1000 nM (sheet 'Samples'), n = 1.
Another assay relates to MELK. Set-up: species or system human, MV4-11 + K-562 + COLO205 + SK-N-BE2 + OVCAR-8. To be noted: read-out: apparent Kd, compound concentrations: 100 nM and 1000 nM (sheet 'Samples'), n = 1.
Another assay concerns NUAK1. Set-up: species or system human, MV4-11 + K-562 + COLO205 + SK-N-BE2 + OVCAR-8. As to conditions: read-out: apparent Kd, compound concentrations: 100 nM and 1000 nM (sheet 'Samples'), n = 1.
Another assay relates to PAK4. Set-up: species or system human, MV4-11 + K-562 + COLO205 + SK-N-BE2 + OVCAR-8. To be noted: read-out: apparent Kd, compound concentrations: 100 nM and 1000 nM (sheet 'Samples'), n = 1.
Another assay relates to PKN1. Also on record: species or system human, MV4-11 + K-562 + COLO205 + SK-N-BE2 + OVCAR-8. To be noted: read-out: apparent Kd, compound concentrations: 100 nM and 1000 nM (sheet 'Samples'), n = 1.
Assay [1] concerns PKN3. Set-up: species or system human, MV4-11 + K-562 + COLO205 + SK-N-BE2 + OVCAR-8. As to conditions: read-out: apparent Kd, compound concentrations: 100 nM and 1000 nM (sheet 'Samples'), n = 1.
The subject of a further assay is PRKAG1. Set-up: species or system human, MV4-11 + K-562 + COLO205 + SK-N-BE2 + OVCAR-8. As to conditions: read-out: apparent Kd, compound concentrations: 100 nM and 1000 nM (sheet 'Samples'), n = 1.
In the next assay the target is Q6ZSR9 (human, UniProt Q6ZSR9). Set-up: species or system MV4-11 + K-562 + COLO205 + SK-N-BE2 + OVCAR-8. As to conditions: read-out: apparent Kd, compound concentrations: 100 nM and 1000 nM (sheet 'Samples'), n = 1.
Chain of Q6ZSR9 (Q6ZSR9 whole entry, looked up): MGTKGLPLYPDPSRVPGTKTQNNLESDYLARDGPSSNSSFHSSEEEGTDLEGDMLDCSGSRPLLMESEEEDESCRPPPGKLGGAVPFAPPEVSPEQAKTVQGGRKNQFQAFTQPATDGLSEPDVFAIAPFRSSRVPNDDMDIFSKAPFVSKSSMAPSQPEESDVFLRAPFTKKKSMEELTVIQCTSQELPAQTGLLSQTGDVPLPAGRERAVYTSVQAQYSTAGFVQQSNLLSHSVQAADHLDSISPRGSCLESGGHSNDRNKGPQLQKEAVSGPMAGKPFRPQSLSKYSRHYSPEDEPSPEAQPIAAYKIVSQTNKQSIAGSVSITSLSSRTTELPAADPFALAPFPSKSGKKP
Another assay has as its system RET. Set-up: species or system human, MV4-11 + K-562 + COLO205 + SK-N-BE2 + OVCAR-8. To be noted: read-out: apparent Kd, compound concentrations: 100 nM and 1000 nM (sheet 'Samples'), n = 1.
The subject of another assay is SIK2. Set-up: species or system human, MV4-11 + K-562 + COLO205 + SK-N-BE2 + OVCAR-8. As to conditions: read-out: apparent Kd, compound concentrations: 100 nM and 1000 nM (sheet 'Samples'), n = 1.
Assay [2] concerns PKN3. To be noted: hek293t cells.
For the next assay, the system named is CLK4. Set-up: species or system human, MV4-11 + K-562 + COLO205 + SK-N-BE2 + OVCAR-8. As to conditions: read-out: apparent Kd; compound concentrations: 100 nM and 1000 nM (sheet 'Samples'), CATDS: 1.10234043350519E-2; n = 1.

Among the data in publication PMC11062922 (Nature Chemical Biology, 2023) are potency estimated from few doses and IC50 values, retold here.

Like-named read-outs stand apart in the source and are kept apart here.
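Wherever IC50 is given: NanoBRET target engagement in HEK293T cells transiently expressing full-length PKN3 with C-terminal NanoLuc, displacement of fluorescent tracer K5 (500 nM), BRET read after 2 h equilibration at 37 °C.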

Turning to `CCOC(=O)N1CCC(n2cnc(-c3ccc(F)cc3)c2-c2ccnc(N)n2)CC1` [SB-219952], the potency estimated from few doses in the assay with AAK1 (CATDS: 1.33097974797153E-2) was 454 nM; in the assay with BMP2K (CATDS: 1.0000193686827899E-2), 867 nM; in the assay with CLK1 (CATDS: 1.18597213826205E-2) it was 578 nM; with CSNK2A1;CSNK2A3 (CATDS: 1.2357704080210899E-2), 529 nM; with CSNK2A2 (CATDS: 1.08103941261705E-2), 715 nM; in the assay on FLT4 (CATDS: 1.0948126782386601E-2), 694 nM. In addition, the potency estimated from few doses in the assay on GAK (CATDS: 1.8528073728162099E-2) is 245 nM; in the assay on GSK3A (CATDS: 1.9129432777521899E-2) it was 232 nM; in the assay on GSK3B (CATDS: 1.5651651675632799E-2), 331 nM; with MELK (CATDS: 7.6939005676200604E-3) it was 1970 nM; in the assay with NUAK1 (CATDS: 9.2511282375558092E-3) it was 1070 nM; with PAK4 (CATDS: 1.1415940389083201E-2), 630 nM. Besides, the potency estimated from few doses in the assay with PKN1 (CATDS: 1.0348059231995501E-2) is 795 nM; in the assay with PKN3 [1] (CATDS: 9.8185291638943593E-3), 909 nM; in the assay with PRKAG1 (CATDS: 1.03550294618252E-2), 794 nM; with Q6ZSR9 (CATDS: 1.30827275923428E-2) it was 470 nM; with RET (CATDS: 1.35684167881036E-2) it was 436 nM; with SIK2 (CATDS: 1.0490419954407099E-2), 769 nM.
Turning to `CCOc1nccc2c1nc(-c1nonc1N)n2CC` [SB-737198], the results for the potency estimated from few doses in the assay with PKN3 [1] (CATDS: 0.243522946677111) and in the assay with SIK2 (CATDS: 0.197359346007206) were 869 nM and 1500 nM, respectively. Moreover, the IC50 is > 50000 nM in the assay with PKN3 [2] (read-out: Average, n = 4); > 50000 nM in the assay with PKN3 [2] (read-out: Rep 1); > 50000 nM in the assay on PKN3 [2] (read-out: Rep 2); > 50000 nM with PKN3 [2] (read-out: Rep 3); > 50000 nM in the assay on PKN3 [2] (read-out: Rep 4).
`O=C1N=C(NCCc2ccc(Cl)cc2)S/C1=C\c1ccc2ncccc2c1` [RO4498479-000]: the potency estimated from few doses in the assay on AAK1 (CATDS: 1.47357709485617E-2) is 257 nM; in the assay on BMP2K (CATDS: 1.0596911535971001E-2), 487 nM; with CLK1 (CATDS: 2.3801432407155699E-2) it was 123 nM; in the assay with CLK4 it was 447 nM; in the assay on CSNK2A1;CSNK2A3 (CATDS: 1.63252209283915E-2) it was 216 nM; in the assay on CSNK2A2 (CATDS: 1.5998355653452E-2), 224 nM. In addition, the potency estimated from few doses in the assay with FLT4 (CATDS: 1.0631245795833501E-2) was 483 nM; with GAK (CATDS: 1.9710228455472299E-2), 161 nM; in the assay on GSK3A (CATDS: 2.3758867869594399E-2), 123 nM; with GSK3B (CATDS: 1.7085262625281698E-2), 201 nM; in the assay with MELK (CATDS: 8.0269577096188198E-3) it was 1000 nM; in the assay on NUAK1 (CATDS: 8.4437303302316406E-3), 860 nM. Also, the potency estimated from few doses is 375 nM in the assay with PAK4 (CATDS: 1.2005445098745401E-2); 713 nM in the assay on PKN1 (CATDS: 9.0371010763674806E-3); 431 nM in the assay on PKN3 [1] (CATDS: 1.12150497096419E-2); 312 nM in the assay on PRKAG1 (CATDS: 1.32160889121976E-2); 282 nM with Q6ZSR9 (CATDS: 1.3986845405836199E-2); 278 nM in the assay with RET (CATDS: 1.4080551975431E-2). Also, the potency estimated from few doses in the assay on SIK2 (CATDS: 1.14849273453617E-2) was 410 nM.
